Experimental data as given in the supplement of paper PMC3334620.
The full ranking holds about 33,000 sequences; the median of “E-score (-0.5 to 0.5)” is about -0.04, and the highest 2% start at about 0.36. This excerpt belongs to a sample that is enriched for the highest values.

The sequences below were run against T1, Hmlalpha2 (UniProt P0CY09) (assay: PBM E-score (8-mer binding enrichment) (E-score (-0.5 to 0.5)); higher = stronger / more preferred TF binding). Details: protein concentration: 200 nM; construct: GST-full length.
T1 sequence: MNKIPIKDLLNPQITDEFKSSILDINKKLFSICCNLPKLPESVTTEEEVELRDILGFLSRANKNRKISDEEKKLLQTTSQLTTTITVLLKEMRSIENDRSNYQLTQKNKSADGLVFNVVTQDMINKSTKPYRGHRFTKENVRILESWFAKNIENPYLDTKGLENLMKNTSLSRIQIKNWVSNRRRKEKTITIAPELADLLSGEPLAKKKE
Protocol: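 Universal 'all 10-mer' protein binding microarrays (Agilent AMADID 015681) probed with GST-tagged S. cerevisiae TFs (full-length or DBD) made by in vitro transcription/translation (PURExpress), about 100-200 nM. Bound TF was detected with fluorescent anti-GST. Each ungapped 8-mer (which stands for itself and its reverse complement) is scored by the PBM enrichment score (E-score), a modified Wilcoxon-Mann-Whitney statistic from -0.5 to +0.5, computed with the Universal PBM Analysis Suite. Scale: above 0.35 generally sequence-specific binding.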

Sequence	PBM E-score
CACGCGTC	0.174
ACGACCCA	-0.0906
CACACGTG	0.289
GACATTTA	0.191
CTCGTGGA	-0.107
ACGTAAGT	0.216
CCATGTCG	0.336
ACATGAGT	0.364
AGAACATA	0.248
GAGGTAAA	0.228
CCCAATCC	-0.281
CCGAATGC	-0.125
GGATTACA	0.444
GCGTGTCA	0.382
GTCGCCAC	-0.316
ATGACACG	0.404
GAGTGTTA	0.21
CTGACTCA	-0.179
ATGTATGA	0.296
AATGTTAC	0.269
ACGTGTGC	0.172
CTCCTATC	-0.139
ATGTAAAG	0.473
AATGTCAA	0.182
CCGTTCCG	-0.225

Sequence	PBM E-score
ATGGAGAG	-0.115
CCATCTAC	0.0186
GCGTATAC	0.371
ATAGCGAC	0.106
CATTAACA	0.409
AAACATCT	0.202
GAGTATAA	0.169
TAATGTGA	0.19
ACGTAATG	0.408
GAACAAGA	0.139
GTTATGCA	0.00491
GGTTGAAC	0.081
GTTAACAA	0.366
ACCCTGAT	-0.3
ACATGCCT	0.3
CATACCCA	0.182
CTGTGTAC	0.35
CATACACG	0.398
CAGGGGCG	-0.0915
ACATGAAC	0.366
ATCCTAAT	-0.0163
AAACACAA	0.322
ATTACAGC	0.141
GATCAACA	0.341
TTGTACAA	0.442

Sequence	PBM E-score
GAATGTAA	0.372
GCACAACA	0.187
AGAGGTGA	-0.0117
ATTCTGCA	-0.0444
ACACATAA	0.364
ACACCGCG	0.15
TCGTTAAA	0.126
CTGGGGGA	-0.422
CATCGACA	-0.0243
CCGTAATC	-0.00299
TTCTACAA	0.314
AAGTAACA	0.245
AGTTATAA	0.172
CTTGTGTA	0.41
ATATCACC	0.0884
GCTTTGAC	0.074
TACACAAA	0.431
ACGTGTTG	0.415
ACGCGTAA	0.394
GACATATA	0.163
GTCGTGGA	-0.154
ATATTGGG	-0.261
AATTTACC	0.12
ATACATAG	0.415
ACTATGTG	0.108

Sequence	PBM E-score
GCGACCAA	-0.0947
CCACATAG	-0.105
ATGAGGAG	-0.187
GCTTAACC	-0.00807
AAAACGTT	0.0264
CTTACATA	0.426
CCCATGTA	0.447
GCCATGCA	0.0965
ACATACAT	0.421
AAATGCAG	-0.012
ATACACAG	0.408
ACATGTCC	0.351
AAGCGTAT	0.0488
GGTTGAAA	-0.0197
AACACGGG	0.387
ACAATTAT	0.214
CAGTACAG	0.0351
GGTATACA	0.254
GATCTAAC	0.0316
CGTAATAG	0.246
ATAACATC	0.327
ACATGAAT	0.371
CTTTGTAC	0.2
CTACGTAA	0.318
CTTTAACA	0.363

Sequence	PBM E-score
CCTAATCA	0.0766
ACGTAAGA	0.29
GTTATACA	0.4
CAGCCGTC	-0.132
CTATTACC	-0.0498
ACACACAA	0.313
ACCGTGTA	0.473
ACCAGGAC	0.0306
ACGAAAGA	-0.0344
CTTATGTA	0.409
CTTACAAC	0.301
CACGTGAA	0.108
CACAAACG	0.241
CATCTACA	0.338
TTTCGAAA	0.0465
GCCGTGAA	-0.197
CGGTAGAA	-0.175
AAACGTGG	-0.0689
AATCGTGC	0.151
GCATGGTA	0.189
GTCGACCA	-0.0364
ACCGTGTG	0.113
GGGCGAAC	-0.178
CCATTCGA	-0.0609
AGGTGTAA	0.317

Sequence	PBM E-score
GAAATGTA	0.0891
CGCCACAG	-0.0887
GGTAATAA	0.178
GAGATAAA	0.0648
AATTAACC	0.104
ACACGCCA	0.311
CTGCCAGC	-0.238
GGAGTGTA	0.18
GCCATCTA	-0.19
ACGTTAGA	0.146
AATACACC	0.307
ATTGTGTG	0.112
ATTGATGG	0.08
GTGTATAA	0.391
GTAATAGA	0.257
CCTGTGTA	0.43
CTCACACC	-0.254
GACTGACC	-0.192
CCGTTTAG	-0.0825
ACACGTCA	0.317
CCCGTGTA	0.451
ATATGTAC	0.337
TAGACGCA	0.0971
AACCTCGA	-0.0213
AAGTGTAG	0.0742

Sequence	PBM E-score
AAACATGG	0.349
AAGTGTAC	0.0982
ATGTAGAC	0.391
ATCTACTA	0.193
GTTACGTA	0.293
ACGTCTGC	-0.182
ACTCATAC	-0.00755
TATCTGGA	-0.16
GAAGTCGA	-0.0459
ATGTGTCA	0.261
CAACACTA	0.169
CGCATGTC	0.274
ATGTAAAT	0.477
ATACTGGA	0.0598
ATTTACAC	0.479
CAACGGAG	-0.12
CCATTACG	0.13
CCAAGCAG	-0.127
GTGTTGTA	0.382
ACAACCAT	0.278
AATTGCGT	0.201
CTACACTA	0.208
